Growth inhibition data for ten molecules are collected here from PubChem BioAssay (NCI).

Test [1] is described as follows: NCI Yeast Anticancer Drug Screen. Data for the rad50 strain (AID 155).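 Note: 0% = growth of vehicle-only cultures of the same strain.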 Particulars: S. cerevisiae rad50 strain growth inhibition, active compounds read high. Put shortly:
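A DNA repair-deficient yeast mutant serves as the test organism; compound-induced growth inhibition is calculated against vehicle-treated cells.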

Test [2] in a line: NCI Yeast Anticancer Drug Screen. Data for the mec2-1 strain (AID 157). Particulars: S. cerevisiae mec2-1 strain, active compounds read high. Put shortly:
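Vehicle-treated cultures served as reference for growth inhibition of compound-exposed mec2-1 yeast.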

A short description of test [3]: NCI Yeast Anticancer Drug Screen. Data for the sgs1 mgt1 strain (AID 161).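 Note: 0% = growth of cultures given vehicle only.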 Particulars: S. cerevisiae sgs1 mgt1 strain, active compounds read high. The procedure, abridged: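 Read-out: growth inhibition vs vehicle controls. Cells: mutant yeast strain deficient in DNA damage repair.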
Test [4] in a line: NCI Yeast Anticancer Drug Screen. Data for the cln2 rad14 strain (AID 165).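 Note: 0% = growth equal to vehicle treated cultures.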 As to conditions: S. cerevisiae cln2 rad14 strain, active compounds read high. Put shortly: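 Each compound was tested on cln2 rad14 yeast. Inhibition of growth was calculated against vehicle-exposed controls.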
Test [5] can be described thus: NCI Yeast Anticancer Drug Screen. Data for the bub3 strain (AID 167). Particulars: S. cerevisiae bub3 mutant strain, active compounds read high. The procedure, abridged: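 Inhibition values come from growth of compound-treated mutant yeast normalised to vehicle-treated controls.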
Test [6] is described as follows: NCI Yeast Anticancer Drug Screen. Data for the mlh1 rad18 strain (AID 175). Particulars: S. cerevisiae mlh1 rad18 strain growth inhibition, active compounds read high. Put shortly:
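Vehicle-treated cultures served as the reference for growth inhibition in a yeast strain carrying DNA damage repair alterations exposed to each compound.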

Where [7] appears, read: at 5.0 µM (retest, dose inferred, filed as 0.5).
Setting [8] is: at 50.0 µM (retest, dose inferred, filed as 5.0).

Each structure is given as a SMILES string. The panel holds about 79,000 compounds, 15% with a hit somewhere; the sample as a whole holds those more often. Values without a mark were called inactive. Active and inactive are the calls of the source. Cut-off read from the data, not from the text of the source: active = growth inhibition above about 70%; inactive = the rest.

Turning to `COC(=O)C12CCC(C)(C)CC1C1=CCC3C4(C)CC(O)C(O)C(C)(C(=O)OC)C4CCC3(C)C1(CO)CC2` (stereo not given), the growth inhibition in test [1] (setting [7]) was 30%; in test [1] (setting [8]), 97% (active); in test [1] (at 50.0 µM), 91.5% (active); in test [2] (setting [7]) it was 30%; in test [2] (setting [8]), 99% (active); in test [2] (at 50.0 µM), 91.7% (active). In addition, the growth inhibition in test [3] (setting [7]) was 15%; in test [3] (setting [8]), 99% (active); in test [3] (at 50.0 µM), 91.8% (active); in test [4] (setting [7]) it was 39%; in test [4] (setting [8]), 99% (active); in test [4] (at 50.0 µM), 91.4% (active). Moreover, the growth inhibition in test [5] (setting [7]) is 26%; in test [5] (setting [8]) it was 99% (active); in test [5] (at 50.0 µM), 88.8% (active); in test [6] (setting [7]), 31%; in test [6] (setting [8]) it was 98% (active); in test [6] (at 50.0 µM), 85.8% (active).
As for `COc1ccc(CCCCC(=O)O)cc1O`, the growth inhibition in test [1] (setting [7]) is -155%; in test [1] (setting [8]), -161%; in test [1] (at 50.0 µM) it was 40.9%; in test [2] (setting [7]) it was -52%; in test [2] (setting [8]), -54%; in test [2] (at 50.0 µM), 14.1%. The growth inhibition is -56% in test [3] (setting [7]); -65% in test [3] (setting [8]); 29.9% in test [3] (at 50.0 µM); -57% in test [4] (setting [7]); -55% in test [4] (setting [8]); 61.9% in test [4] (at 50.0 µM). Moreover, the growth inhibition is -69% in test [5] (setting [7]); -80% in test [5] (setting [8]); 2.5% in test [5] (at 50.0 µM); -117% in test [6] (setting [7]); -117% in test [6] (setting [8]); 28.4% in test [6] (at 50.0 µM).
Regarding `N#CC12CCCC(=O)N1c1ccccc1S2` (stereo not given), the growth inhibition was 10% in test [1] (setting [7]); 5% in test [1] (setting [8]); 12.9% in test [1] (at 50.0 µM); -7% in test [2] (setting [7]); 10% in test [2] (setting [8]); 7.85% in test [2] (at 50.0 µM). Moreover, the growth inhibition in test [3] (setting [7]) is 1%; in test [3] (setting [8]) it was 1%; in test [3] (at 50.0 µM), -2.3%; in test [4] (setting [7]) it was -12%; in test [4] (setting [8]) it was -3%; in test [4] (at 50.0 µM), 43.5%. Further, the growth inhibition was 3% in test [5] (setting [7]); 1% in test [5] (setting [8]); -6.8% in test [5] (at 50.0 µM); 14% in test [6] (setting [7]); -2% in test [6] (setting [8]); -10.2% in test [6] (at 50.0 µM).
For the molecule `Nc1ccc2nc3ccccc3nc2c1`, the growth inhibition in test [1] (setting [7]) was -11%; in test [1] (setting [8]) it was 95% (active); in test [1] (at 50.0 µM), 97% (active); in test [2] (setting [7]) it was -11%; in test [2] (setting [8]), 60%; in test [2] (at 50.0 µM), 81% (active). The growth inhibition in test [3] (setting [7]) is -22%; in test [3] (setting [8]), 77% (active); in test [3] (at 50.0 µM) it was 64.8%; in test [4] (setting [7]) it was -10%; in test [4] (setting [8]), 44%; in test [4] (at 50.0 µM) it was 74% (active). The growth inhibition in test [5] (setting [7]) is -4%; in test [5] (setting [8]), 78% (active); in test [5] (at 50.0 µM), 75.8% (active); in test [6] (setting [7]) it was 4%; in test [6] (setting [8]) it was 90% (active); in test [6] (at 50.0 µM) it was 88.4% (active).
Turning to `Cc1ccc(S(=O)(=O)OC2COC3C(OS(=O)(=O)c4ccc(C)cc4)COC23)cc1` (stereo not given), the growth inhibition in test [1] (setting [7]) is -2%; in test [1] (setting [8]) it was -13%; in test [1] (at 50.0 µM), 19.6%; in test [2] (setting [7]) it was -7%; in test [2] (setting [8]), 4%; in test [2] (at 50.0 µM), 9.8%. Further, the growth inhibition in test [3] (setting [7]) is 12%; in test [3] (setting [8]), -27%; in test [3] (at 50.0 µM), 26.4%; in test [4] (setting [7]), 1%; in test [4] (setting [8]), -5%; in test [4] (at 50.0 µM), 46%. In addition, the growth inhibition in test [5] (setting [7]) was 0%; in test [5] (setting [8]), -11%; in test [5] (at 50.0 µM) it was 96.6% (active); in test [6] (setting [7]), -39%; in test [6] (setting [8]), -63%; in test [6] (at 50.0 µM) it was 4%.
`Cc1nn(C(=O)c2ccccc2O)c2c1C(c1ccc(O)cc1O)SC(N)=N2` (stereo not given): the growth inhibition in test [1] (setting [7]) was -31%; in test [1] (setting [8]), 28%; in test [1] (at 50.0 µM) it was 46%; in test [2] (setting [7]) it was -1%; in test [2] (setting [8]) it was 47%; in test [2] (at 50.0 µM), 22.6%. The growth inhibition in test [3] (setting [7]) was -3%; in test [3] (setting [8]), 24%; in test [3] (at 50.0 µM), 42.5%; in test [4] (setting [7]), 16%; in test [4] (setting [8]), 27%; in test [4] (at 50.0 µM) it was 41%. The growth inhibition in test [5] (setting [7]) was 15%; in test [5] (setting [8]), 81% (active); in test [5] (at 50.0 µM), 71.7% (active); in test [6] (setting [7]) it was -4%; in test [6] (setting [8]), 54%; in test [6] (at 50.0 µM) it was 48.2%.
With `O=Cc1ccc2c(c1)CC1(C2)Cc2ccc3c(c2C1)CCC3` (stereo not given), the growth inhibition in test [1] (setting [7]) was -1%; in test [1] (setting [8]), 68%; in test [1] (at 50.0 µM), 92.9% (active); in test [2] (setting [7]), 0%; in test [2] (setting [8]) it was 78% (active); in test [2] (at 50.0 µM), 89.3% (active). Also, the growth inhibition in test [3] (setting [7]) was 14%; in test [3] (setting [8]), 81% (active); in test [3] (at 50.0 µM) it was 87.6% (active); in test [4] (setting [7]) it was -2%; in test [4] (setting [8]), 41%; in test [4] (at 50.0 µM), 73% (active). For the same molecule, the growth inhibition in test [5] (setting [7]) was -1%; in test [5] (setting [8]), 74% (active); in test [5] (at 50.0 µM), 91.5% (active); in test [6] (setting [7]), 1%; in test [6] (setting [8]), 74% (active); in test [6] (at 50.0 µM), 84.8% (active).
With `COc1ccc2nc(NC(=O)Nc3c(Cl)cccc3Cl)sc2c1`, the growth inhibition is 13% in test [1] (setting [7]); 99% (active) in test [1] (setting [8]); 98.4% (active) in test [1] (at 50.0 µM); -3% in test [2] (setting [7]); 99% (active) in test [2] (setting [8]); 99.3% (active) in test [2] (at 50.0 µM). Moreover, the growth inhibition in test [3] (setting [7]) was 20%; in test [3] (setting [8]), 99% (active); in test [3] (at 50.0 µM), 99% (active); in test [4] (setting [7]), 15%; in test [4] (setting [8]), 98% (active); in test [4] (at 50.0 µM), 97.6% (active). Besides, the growth inhibition in test [5] (setting [7]) was 2%; in test [5] (setting [8]), 99% (active); in test [5] (at 50.0 µM), 98.7% (active); in test [6] (setting [7]), 30%; in test [6] (setting [8]), 98% (active); in test [6] (at 50.0 µM) it was 98.3% (active).
For `CCN(CC)C(=O)CCCC1CCCCC1`, the growth inhibition is 1% in test [1] (setting [7]); 23% in test [1] (setting [8]); 45.6% in test [1] (at 50.0 µM); -3% in test [2] (setting [7]); 4% in test [2] (setting [8]); 13.2% in test [2] (at 50.0 µM). The growth inhibition is 0% in test [3] (setting [7]); 20% in test [3] (setting [8]); 66.5% in test [3] (at 50.0 µM); 0% in test [4] (setting [7]); 11% in test [4] (setting [8]); -9% in test [4] (at 50.0 µM). For the same molecule, the growth inhibition in test [5] (setting [7]) is 6%; in test [5] (setting [8]), 25%; in test [5] (at 50.0 µM) it was 44%; in test [6] (setting [7]) it was 1%; in test [6] (setting [8]) it was 7%; in test [6] (at 50.0 µM) it was 26.9%.
On to `Cc1ccc(NC(=S)SCc2ccc3c(c2)OCO3)cc1Cl`, for which the growth inhibition is 19% in test [1] (setting [7]); 96% (active) in test [1] (setting [8]); 98.9% (active) in test [1] (at 50.0 µM); 15% in test [2] (setting [7]); 99% (active) in test [2] (setting [8]); 99.5% (active) in test [2] (at 50.0 µM). The growth inhibition in test [3] (setting [7]) was 16%; in test [3] (setting [8]), 98% (active); in test [3] (at 50.0 µM) it was 99% (active); in test [4] (setting [7]) it was -7%; in test [4] (setting [8]), 97% (active); in test [4] (at 50.0 µM), 98.8% (active). The growth inhibition in test [5] (setting [7]) is 15%; in test [5] (setting [8]), 99% (active); in test [5] (at 50.0 µM), 99.2% (active); in test [6] (setting [7]), 39%; in test [6] (setting [8]) it was 97% (active); in test [6] (at 50.0 µM), 99.2% (active).
